From the supplement of paper PMC10849652
The full data set covers some 7,900 targets. This sample favours those with a hit. About 0.6% of all pairs of compound and target were hits.

How the values were obtained:
Experiment in all cases: log2 fold change, soluble protein after heating vs DMSO (PISA); higher = thermal stabilisation; K562 cells, 10 uM, 30 min; active = over 0.2 and 3.5 SD of the protein, either way, in both replicates (recomputed)
[1] = compound: C1=CC=C(C=C1)[C@H](COC2=CC3=C(C=C2)NC(=O)N3)NC(=O)C4=CC=CN(C4=O)CC5=CC(=C(C=C5)F)F
Summary of the method: (§1)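 Soluble protein was defined as the supernatant after 21,000xg for 90 min. It came from K562 cells at 2×10^6 cells/mL given 10 μM compound for 30 min, heated in aliquots for 3 min across 48°C-58°C, pooled, and extracted in PBS with 0.5% NP-40 at 4°C, and was quantified by TMTpro 16plex LC-MS/MS with equalised channel sums. Thermal stability against control samples, from duplicates, is reported as log2 fold change.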

[2] = compound: CC1=C2C(=CC=C1)N=C(N(C2=O)C3=CC=CC=C3C)CN4C=NC5=C(N=CN=C54)N
Summary of the method: as §1

[3] = compound: CC1=C(SC2=C1C(=N[C@H](C3=NN=C(N32)C)CC(=O)N)C4=CC=C(C=C4)Cl)C
Summary of the method: as §1

[4] = compound: Cc1sc2c(c1C)C(c1ccc(Cl)cc1)=N[C@@H](CC(=O)OC(C)(C)C)c1nnc(C)n1-2
Summary of the method: as §1

[5] = compound: c1ccc([C@@H]2C[C@H]2NC2CCNCC2)cc1
Summary of the method: as §1

Measured: log2 fold change

GOLGA6B (UniProt A6NDN3)
Sequence of UniProt A6NDN3 (A6NDN3 whole entry, looked up): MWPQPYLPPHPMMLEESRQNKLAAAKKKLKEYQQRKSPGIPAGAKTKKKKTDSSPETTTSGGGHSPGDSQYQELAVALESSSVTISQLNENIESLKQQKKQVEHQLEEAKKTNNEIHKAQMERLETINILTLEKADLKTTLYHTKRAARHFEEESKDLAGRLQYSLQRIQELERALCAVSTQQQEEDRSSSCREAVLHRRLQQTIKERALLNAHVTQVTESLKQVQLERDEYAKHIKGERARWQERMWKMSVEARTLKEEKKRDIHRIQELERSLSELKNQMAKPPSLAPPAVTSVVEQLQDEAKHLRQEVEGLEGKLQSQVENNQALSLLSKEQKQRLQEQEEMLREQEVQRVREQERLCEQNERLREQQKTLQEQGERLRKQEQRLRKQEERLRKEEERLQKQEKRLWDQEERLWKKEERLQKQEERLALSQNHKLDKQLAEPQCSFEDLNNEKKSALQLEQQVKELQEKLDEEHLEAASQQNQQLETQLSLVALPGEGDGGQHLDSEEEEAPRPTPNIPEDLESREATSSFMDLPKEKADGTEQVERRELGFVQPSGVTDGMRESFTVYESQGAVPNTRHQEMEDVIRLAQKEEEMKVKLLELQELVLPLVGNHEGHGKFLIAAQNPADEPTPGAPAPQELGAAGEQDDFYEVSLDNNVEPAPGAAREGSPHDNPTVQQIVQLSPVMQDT
inactive: [1] 0.043 | [2] 0.19

FUT8 (UniProt Q9BYC5)
Sequence of UniProt Q9BYC5 (Q9BYC5 whole entry, looked up): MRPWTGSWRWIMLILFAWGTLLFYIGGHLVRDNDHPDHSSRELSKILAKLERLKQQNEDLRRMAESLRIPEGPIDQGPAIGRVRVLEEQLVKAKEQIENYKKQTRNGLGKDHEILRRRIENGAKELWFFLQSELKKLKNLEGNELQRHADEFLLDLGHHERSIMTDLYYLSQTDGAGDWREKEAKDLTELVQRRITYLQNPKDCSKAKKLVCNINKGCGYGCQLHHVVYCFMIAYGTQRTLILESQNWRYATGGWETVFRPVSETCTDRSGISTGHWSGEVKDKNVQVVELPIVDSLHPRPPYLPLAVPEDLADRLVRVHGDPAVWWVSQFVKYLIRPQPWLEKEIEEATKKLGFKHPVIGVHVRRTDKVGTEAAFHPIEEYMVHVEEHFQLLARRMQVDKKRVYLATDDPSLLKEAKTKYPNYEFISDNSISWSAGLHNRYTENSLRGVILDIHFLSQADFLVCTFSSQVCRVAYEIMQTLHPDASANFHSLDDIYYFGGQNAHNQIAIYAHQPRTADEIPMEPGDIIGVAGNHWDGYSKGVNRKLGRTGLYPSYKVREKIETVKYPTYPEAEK
inactive: [1] 0 | [3] 0.068 | [2] -0.06 | [4] -0.168 | [5] 0.049

FARS2 (UniProt O95363)
Sequence of UniProt O95363 (O95363 whole entry, looked up): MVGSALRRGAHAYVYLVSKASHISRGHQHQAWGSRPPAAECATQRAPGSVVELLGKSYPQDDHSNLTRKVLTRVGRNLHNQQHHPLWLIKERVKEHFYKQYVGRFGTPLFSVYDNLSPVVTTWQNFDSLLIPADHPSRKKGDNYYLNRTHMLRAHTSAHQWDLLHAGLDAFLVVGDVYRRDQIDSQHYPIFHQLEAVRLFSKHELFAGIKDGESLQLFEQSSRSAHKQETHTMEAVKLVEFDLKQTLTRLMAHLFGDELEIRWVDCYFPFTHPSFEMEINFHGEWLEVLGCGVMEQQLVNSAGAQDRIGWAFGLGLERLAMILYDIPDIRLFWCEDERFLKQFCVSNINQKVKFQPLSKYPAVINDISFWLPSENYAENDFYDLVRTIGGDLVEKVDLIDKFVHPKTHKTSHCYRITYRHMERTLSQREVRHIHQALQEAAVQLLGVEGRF
inactive: [1] -0.021 | [3] 0.022 | [2] 0.006 | [4] 0.069 | [5] -0.018

FMR1 (UniProt Q06787)
inactive: [3] -0.237 | [5] -0.038

FHOD1 (UniProt Q9Y613)
Sequence of UniProt Q9Y613 (Q9Y613 whole entry, looked up): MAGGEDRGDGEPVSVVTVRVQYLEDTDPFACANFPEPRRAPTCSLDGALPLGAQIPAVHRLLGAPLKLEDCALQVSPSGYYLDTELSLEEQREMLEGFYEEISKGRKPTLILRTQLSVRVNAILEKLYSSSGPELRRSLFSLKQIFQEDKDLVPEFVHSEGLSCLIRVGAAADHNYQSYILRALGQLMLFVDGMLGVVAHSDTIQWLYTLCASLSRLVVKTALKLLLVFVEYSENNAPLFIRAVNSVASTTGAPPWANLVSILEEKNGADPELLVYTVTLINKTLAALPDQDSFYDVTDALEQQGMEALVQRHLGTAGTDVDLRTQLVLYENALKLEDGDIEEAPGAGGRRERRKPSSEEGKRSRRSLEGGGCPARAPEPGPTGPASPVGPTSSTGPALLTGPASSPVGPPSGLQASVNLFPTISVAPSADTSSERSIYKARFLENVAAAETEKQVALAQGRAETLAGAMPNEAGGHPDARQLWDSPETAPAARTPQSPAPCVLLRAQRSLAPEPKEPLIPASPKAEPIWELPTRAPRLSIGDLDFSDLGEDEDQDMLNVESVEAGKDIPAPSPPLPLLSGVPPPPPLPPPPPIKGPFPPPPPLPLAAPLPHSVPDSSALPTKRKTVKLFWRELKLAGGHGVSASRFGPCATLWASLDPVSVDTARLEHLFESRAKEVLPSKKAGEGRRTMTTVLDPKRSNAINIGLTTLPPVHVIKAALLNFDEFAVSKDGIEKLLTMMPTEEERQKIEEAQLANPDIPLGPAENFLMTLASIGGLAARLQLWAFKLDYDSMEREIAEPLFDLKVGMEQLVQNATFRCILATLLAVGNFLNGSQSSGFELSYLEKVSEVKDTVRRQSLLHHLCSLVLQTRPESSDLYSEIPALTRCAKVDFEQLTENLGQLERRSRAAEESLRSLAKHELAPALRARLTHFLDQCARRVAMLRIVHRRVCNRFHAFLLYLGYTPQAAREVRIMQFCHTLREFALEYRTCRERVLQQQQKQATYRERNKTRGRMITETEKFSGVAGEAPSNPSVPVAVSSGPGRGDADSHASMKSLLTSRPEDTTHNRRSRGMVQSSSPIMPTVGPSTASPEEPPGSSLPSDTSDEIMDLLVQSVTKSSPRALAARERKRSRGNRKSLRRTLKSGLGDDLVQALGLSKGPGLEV
inactive: [1] -0.033 | [3] -0.065 | [2] 0.086 | [5] -0.034

HNRNPF (UniProt P52597)
Sequence of UniProt P52597 (P52597 whole entry, looked up): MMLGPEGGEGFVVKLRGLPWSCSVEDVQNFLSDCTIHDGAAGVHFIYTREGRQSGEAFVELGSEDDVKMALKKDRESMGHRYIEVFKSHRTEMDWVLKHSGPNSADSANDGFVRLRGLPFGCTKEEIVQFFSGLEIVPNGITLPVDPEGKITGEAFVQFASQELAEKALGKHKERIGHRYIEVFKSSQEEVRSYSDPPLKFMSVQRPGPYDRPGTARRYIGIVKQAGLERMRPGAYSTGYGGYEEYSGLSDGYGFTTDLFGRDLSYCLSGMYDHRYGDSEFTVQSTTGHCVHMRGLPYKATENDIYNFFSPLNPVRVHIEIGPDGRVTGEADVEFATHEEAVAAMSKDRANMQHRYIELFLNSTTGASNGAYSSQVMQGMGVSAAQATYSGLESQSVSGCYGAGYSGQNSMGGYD
inactive: [1] -0.032 | [3] -0.049 | [2] -0.019 | [4] -0.02 | [5] -0.017
